From PubChem BioAssay (NCATS)
Inconclusive results are not listed. The source made the active and inactive calls. The call rests on the fitted dose curve; in most records, active means well fitted inhibition curve with a large enough effect; inconclusive means small, poorly fitted or top-dose-only effect; inactive means flat fitted curve, though single readings scatter.

Tests used:
Experiment in all cases: qHTS profiling for inhibitors of Plasmodium falciparum proliferation (AID 504749); further: nearly all actives have a fitted effect of over 60% in size
Details in all cases: P. falciparum in erythrocytes, SYBR Green DNA, 72 h; series mostly up to 28.7 µM
CP185 = system: CP185
Summary of the method: (§1)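 SYBR Green fluorescence of parasite DNA, read after lysis and overnight dark incubation, measured growth over 72 h in erythrocyte culture at 0.3% parasitemia and 2.5% hematocrit. Data normalised to DMSO and 0.29 uM artemisinin, with plate-drift correction.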

CP194 = system: CP194
Summary of the method: as §1

CP201 = system: CP201
Summary of the method: as §1

CP203 = system: CP203
Summary of the method: as §1

CP211 = system: CP211
Summary of the method: as §1

CP215 = system: CP215
Summary of the method: as §1

CP217 = system: CP217
Summary of the method: as §1

CP237 = system: CP237
Summary of the method: as §1

CP238 = system: CP238
Summary of the method: as §1

CP252 = system: CP252
Summary of the method: as §1

CP260 = system: CP260
Summary of the method: as §1

CP262 = system: CP262
Summary of the method: as §1

CP266 = system: CP266
Summary of the method: as §1

CP286 = system: CP286
Summary of the method: as §1

CP291 = system: CP291
Summary of the method: as §1

CP305 = system: CP305
Summary of the method: as §1

CP315 = system: CP315
Summary of the method: as §1

CP325 = system: CP325
Summary of the method: as §1

DFO2036 = system: DFO2036
Summary of the method: as §1

DIV30 = system: DIV30
Summary of the method: as §1

ECU = system: ECU
Summary of the method: as §1

FAB9 = system: FAB9
Summary of the method: as §1

HB3 = system: HB3
Summary of the method: as §1

JCK = system: JCK
Summary of the method: as §1

N140 = system: N140
Summary of the method: as §1

PAD = system: PAD
Summary of the method: as §1

PC15 = system: PC15
Summary of the method: as §1

PC26 = system: PC26
Summary of the method: as §1

SC27B = system: SC27B
Summary of the method: as §1

TAB113 = system: TAB113
Summary of the method: as §1

TAB165 = system: TAB165
Summary of the method: as §1

Measured: Potency
Potency means the concentration at half of the fitted maximal effect.

COc1cc2c(cc1OC)C(c1ccccc1)CN(C)CC2 (stereo unspecified)
active: CP237 6.31 µM
inactive: CP185 | CP194 | CP201 | CP203 | CP211 | CP215 | CP217 | CP238 | CP252 | CP260 | CP262 | CP266 | CP286 | CP291 | CP305 | CP315 | CP325 | DFO2036 | DIV30 | ECU | FAB9 | HB3 | JCK | N140 | PAD | PC15 | PC26 | SC27B | TAB113 | TAB165
